# Experimental data from PubChem BioAssay AID686978 (National Center for Advancing Translational Sciences (NCATS), 2013).
# Among all 420,000 compounds or so, about 64,000 (15%) were called active. Not shown: some 27% with an inconclusive outcome. These entries were drawn from the full list. A number with no mark means an inactive call. The call rests on the fitted dose curve; in most records, active means well fitted inhibition curve with a large enough effect; inconclusive means small, poorly fitted or top-dose-only effect; inactive means flat fitted curve, though single readings scatter.
# Assay: qHTS for Inhibitors of human tyrosyl-DNA phosphodiesterase 1 (TDP1): qHTS in cells in absence of CPT; further: nearly all actives have a fitted effect of over 55% in size
# Settings: DT40 Tdp1-/- hTDP1 cells, no CPT, ATP luminescence, 48 h; activity change, negative = growth inhibition: at 46.2 µM (top of the series)
# Outline: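 Chicken DT40 Tdp1-/- cells stably complemented with human TDP1 were seeded at 400 cells/well with DMSO in place of 20 nM camptothecin. After compound pinning, cells grew at least 48 hr at 37 °C; viability read by CellTiter-Glo luminescence.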
# On the % scale 0 is the no-effect control and ±100 the full control effect; potency means the concentration at half of the fitted maximal effect.
SMILES,"activity change, negative = growth inhibition [%]",Potency
CCOC(=O)N1CCN(C(=O)c2ccccc2N(Cc2ccccc2)S(=O)(=O)c2ccc(OC)cc2)CC1,–,3.26 µM (active)
CCC(=O)N1CCc2cc(S(=O)(=O)NC(C(=O)N3CCc4ccccc4C3)C(C)C)ccc21 (centres undefined),-0.707,–
Cc1nn(-c2ccccc2)c(C)c1/C=C/C(=O)OC(C)C(N)=O (centres undefined),-4.84,–
O=C(Nc1ccc2nc(SCC(=O)N3CCCc4ccccc43)sc2c1)c1ccc(F)cc1,–,2.91 µM (active)
COc1ccc(/C(N)=N/OC(=O)CCCc2ccccc2)cc1,-6.16,–
CS(=O)(=O)c1ccc2nc(NC(=O)C3C4C=CC(C4)C3C(=O)O)sc2c1 (centres undefined),-12.2,–
Cc1ccc(C)c2[nH]c(=O)c(CCNC(=O)CC(C)C)cc12,2.3,–
CCC(C)CCN1CCN=C1N(C)C (centres undefined),-17.4,–
CC(C)c1cc(C(=O)N/N=C/C(Br)=C/c2ccccc2)n[nH]1,–,2.59 µM (active)
Cc1ccc2nc(-c3ccc(C)c(NC(=O)Cc4ccccc4)c3)oc2c1,-6.56,–
CCOC(=O)c1c(NC(=O)/C=C/c2ccc(OC)cc2)sc2c1CCC(C)C2 (centres undefined),-5.43,–
COC(=O)c1sccc1N/N=C(\C)c1ccc(F)c(Cl)c1,-16.8,–
COc1ccc(CCNS(=O)(=O)c2cc3c(cc2C)NC(=O)CO3)cc1OC,-7.25,–
Cc1ccc(SCC(=O)c2cc(C)c(OC(=S)N(C)C)c(C)c2)cc1,–,18.4 µM (active)
O=C(CSc1nnc(-c2cccnc2)n1Cc1ccco1)c1ccc(Cl)cc1,–,25.9 µM (active)
CC(C)c1nc(CNC(=O)CC2C(=O)NCCN2Cc2cccc(F)c2F)cs1 (centres undefined),-8.46,–
CCOC(=O)c1cc2occc2n1CC(=O)N1CCN(C(=O)c2ccco2)CC1,-21.7,–
CCc1ccccc1N1C(=O)C2C3CC(=O)C(c4ccccc43)C2C1=O (centres undefined),18.8,–
Cc1cc(C(=O)OCC(=O)c2c(N)n(C)c(=O)n(C)c2=O)c(C)o1,-4.19,–
Cn1c(=O)c2ccccc2n(CC(=O)Nc2ccc3c(c2)OCCO3)c1=O,–,9.2 µM (active)
Cc1cccc(NC(=O)CSCC(=O)Nc2nnc(C3CC3)s2)c1,5.18,–
C/C=C(/C)C(=O)OC1Cc2c(ccc3ccc(=O)oc23)OC1(C)C (centres undefined),-0.964,–
Cc1nc(COc2cc3oc(=O)cc(C)c3cc2Cl)cs1,-27.1,–
Cc1cccc(C)c1OC(=O)CSc1nnc(-c2ccccc2)o1,-24,–
O=C(CSc1nnc(N2CCOCC2)n1-c1cccc(F)c1)N1CCN(c2ccccn2)CC1,-13.3,–
CN(c1cccc(NC(=O)Nc2ccc(Cl)cc2)c1)S(C)(=O)=O,–,25.9 µM (active)
CCCCNC(=O)CCn1c(=S)[nH]c2cc3c(cc2c1=O)OCO3,-3.61,–

SMILES,"activity change, negative = growth inhibition [%]",Potency
COc1cc(/C=C/C(=O)OCC(=O)NCCCc2ccccc2)ccc1O,-15.4,–
COc1cccc(CNC(=O)Cn2c(=O)c3cccn3c3ccc(F)cc32)c1OC,6.54,–
CCN(CC)CCNc1ccc(Cl)cc1[N+](=O)[O-],-24.4,–
CCc1ccc(NC(=O)C(=O)N/N=C(\C)CC(=O)NCCOC)cc1,-7.62,–
CCOCCn1c(-c2ccccc2)nc2ccccc21,–,18.4 µM (active)
Cc1ccc(OCC(=O)Nc2ccc(NC(=O)c3cccs3)cc2)c(C)c1,-29.3,–
COc1ccc(-c2nc3n(c2Br)CCC3)cc1,-21.5,–
COc1ccc(/C=N/N(C)C2=NS(=O)(=O)c3ccccc32)cc1OC,-4.78,–
Cc1noc(C)c1C(=O)Nc1ccccn1,1.03,–
O=C(Oc1ccccc1)Oc1ccc2c(c1)oc(=O)c1ccccc12,-12.5,–
NC(=O)[C@H]1CC2(CC(c3cccc(NC(=O)[C@H]4CCC(=O)N4)c3)=NO2)CN1C(=O)c1ccccc1C(=O)c1ccccc1 (some centres undefined),7.54,–
Cc1ccc(NC2=NC(c3ccccc3)n3c(nc(C)cc3=O)N2)cc1 (centres undefined),-4.91,–
O=C(CSc1nnc(SCc2ccc(F)cc2)s1)Nc1ccc(C(=O)O)cc1,5.88,–
Cc1ccc(-n2ncc3c2CC(C)(C)CC3NC(=O)Cc2c(C)noc2C)cc1 (centres undefined),–,23.1 µM (active)
Cc1c(Cl)c([N+](=O)[O-])nn1CC(=O)NCC1CCCO1 (centres undefined),7.74,–
CCOc1ccc(NC(=O)C(=O)NCCc2csc3nc(-c4ccccc4F)nn23)cc1,-8.41,–
CC(=O)O[C@H]1c2ccccc2-c2ccccc2[C@@H]1OC(C)=O,1.27,–
COc1ccc(C(=O)Oc2cc(/C=N/NS(=O)(=O)c3ccc(C)cc3)ccc2OC)cc1,-6.69,–
CCOC(=O)c1sc2nc(C)nc(Nc3ccc(OC)c(OC)c3)c2c1C,-6.11,–
CCCNC(=O)C[C@@H]1CC[C@@H]2[C@H](COC[C@H](O)CN2C(=O)c2cc(Cl)cc(Cl)c2)O1,3.86,–
CC1(C(=O)Nc2cccc3c2CCCC3)CCN1C(=O)CCc1ccc(Cl)cc1Cl (centres undefined),–,23.1 µM (active)
CCOc1ccc(N(CC(=O)NC2CCCCCC2)S(=O)(=O)c2c(C)[nH]c(=O)[nH]c2=O)cc1,10.1,–
O=C(Nn1cnnc1)c1cc(Cl)ccc1Cl,-10.9,–
Nc1ccc2nc3c(=O)[nH]c(=S)[nH]c3nc2c1,-13.9,–
CC(=O)c1ccccc1NC(=O)CC1(CC(=O)O)CCCCC1,1.97,–
Cc1ccc(-c2cn3c(n2)sc2cc(C(=O)NCCCc4ccccc4)ccc23)cc1,–,8.2 µM (active)
CC(=O)CC(CC(=O)NC1CCCCC1)c1ccccc1 (centres undefined),-5.74,–
